Assay [1] deals with human Vascular Endothelial Growth Factor Receptor 1 (VEGFR1), FLT1 (gene 2321) (UniProt P17948). Briefly: NVS_ENZ_hVEGFR1: NovaScreen (NVS) Enzymatic Assay for human Vascular Endothelial Growth Factor Receptor 1 (VEGFR1) (AID 2283226). The method, boiled down: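 Kinase activity of recombinant human VEGFR1 was read by fluorescence after electrophoretic separation of product from substrate, 1 h post-dosing; initial duplicate single-point testing at 25 uM, followed by concentration-series follow-up, with DMSO as baseline.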

For assay [2], the target named is guinea pig Opioid, Kappa 1 Receptor (OpiateK), OPRK1 (gene 100135587) (UniProt P41144). The experiment in a line: NVS_GPCR_gOpiateK: NovaScreen (NVS) G Protein-Coupled Receptor Assay for guinea pig Opioid, Kappa 1 Receptor (OpiateK) (AID 2283252).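 Further: radioligand displacement from kappa opioid receptor in guinea pig cerebellar membranes; active means reduced radioligand binding relative to DMSO.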 An outline of the steps:
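Radioligand competition binding using guinea pig cerebellum membrane fraction; 2 h exposure; filter radiodetection. Single concentration 25 uM (duplicate), follow-up concentration-response for actives.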

The target of assay [3] is rat Acetylcholinesterase (AChE), Ache (gene 83817) (UniProt P37136). The experiment in a line: NVS_ENZ_rAChE: NovaScreen (NVS) Enzymatic Assay for rat Acetylcholinesterase (AChE) (AID 2283233). The method, boiled down:
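Compounds first screened at 25 uM in duplicate, then those passing threshold tested in concentration series up to 50 uM, against AChE from rat brain membranes. Enzyme activity read by absorbance at 0.33 h; inhibition scored versus DMSO.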

Assay [4] addresses human Adenosine A1 Receptor (AdoRA1), ADORA1 (gene 134) (UniProt P30542). Briefly: NVS_GPCR_hAdoRA1: NovaScreen (NVS) G Protein-Coupled Receptor Assay for human Adenosine A1 Receptor (AdoRA1) (AID 2283254). The method, boiled down:
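Hum. cortical membranes + radioligand, cmpd 1 h; filtration, scintillation count. Readout = decrease vs DMSO. Primary 25 uM dup; hits → conc. series.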

Assay [5] concerns the target human Vascular Endothelial Growth Factor Receptor 3 (VEGFR3), FLT4 (gene 2324) (UniProt P35916). Briefly: NVS_ENZ_hVEGFR3: NovaScreen (NVS) Enzymatic Assay for human Vascular Endothelial Growth Factor Receptor 3 (VEGFR3) (AID 2283229). An outline of the steps: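 Chemicals first run in duplicate at 25 uM, with actives re-tested in concentration series to a top of 50 uM. Recombinant VEGFR3 activity measured after 1 h via fluorescence with mobility-shift product separation; inhibition fitted relative to DMSO.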

Assay [6] concerns the target sheep Cyclooxygenase-1 (Cox1), PTGS1 (gene 443551) (UniProt P05979). The experiment in a line: NVS_ENZ_oCOX1: NovaScreen (NVS) Enzymatic Assay for sheep Cyclooxygenase-1 (Cox1) (AID 2283239).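 Further: actives reduce cyclooxygenase activity so potencies are for inhibitors.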 An outline of the steps:
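Cell-free colorimetric assay of enzyme activity in a native extract of ovine seminal vesicles. Absorbance was read 0.66 hour after compound addition. Loss of signal relative to the DMSO negative control was scored, with actives from the 25 uM duplicate primary screen retested in concentration series.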

The target of assay [7] is rabbit Imidazoline 2 Central (I2C), CKB (gene 100009085) (UniProt P00567). Briefly: NVS_ENZ_rabI2C: NovaScreen (NVS) Enzymatic Assay for rabbit Imidazoline 2 Central (I2C) (AID 2283228). The method, boiled down:
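Rabbit brain membranes, cell-free; readout by filter-based scintillation counting 1.5 hours after dosing, loss of signal vs DMSO. Initial duplicate test at 25 uM, then concentration-response with 50 uM top concentration.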

Assay [8] has as its target human Vascular Endothelial Growth Factor Receptor 2 (VEGFR2), KDR (gene 3791) (UniProt P35968). The experiment in a line: NVS_ENZ_hVEGFR2: NovaScreen (NVS) Enzymatic Assay for human Vascular Endothelial Growth Factor Receptor 2 (VEGFR2) (AID 2283230). An outline of the steps:
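Cell-free recombinant VEGFR2 kinase, fluorescent substrate with electrophoretic mobility-shift separation; read 1 h after dosing. Screened at 25 uM in duplicate, hits to concentration-response up to 50 uM; loss-of-signal versus DMSO.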

Assay [9] relates to rat Monoamine Oxidase, MAO-A, Peripheral (MAOAP), gene 29253. Briefly: NVS_ENZ_rMAOAP: NovaScreen (NVS) Enzymatic Assay for rat Monoamine Oxidase, MAO-A, Peripheral (MAOAP) (AID 2283237). The method, boiled down:
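Scintillation counting tracked MAO-A activity in a cell-free rat liver mitochondrial membrane prep, read 1.17 hours after compound addition. Single-point duplicate testing at 25 uM preceded concentration-response follow-up; activity was fitted relative to DMSO.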

The target of assay [10] is rat Monoamine Oxidase, MAO-B, Central (MAOBC), Maob (gene 25750) (UniProt P19643). Briefly: NVS_ENZ_rMAOBC: NovaScreen (NVS) Enzymatic Assay for rat Monoamine Oxidase, MAO-B, Central (MAOBC) (AID 2283238). The method, boiled down:
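Here MAO-B activity in rat brain preparations is quantified radiometrically, counts taken at 1.17 hours. Concentration-response runs reach 50 uM, with plate controls, and values are fitted as loss of signal from the DMSO baseline.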

Assay [11] addresses rat Monoamine Oxidase, MAO-B, Peripheral (MAOBP), Maob (gene 25750) (UniProt P19643). The experiment in a line: NVS_ENZ_rMAOBP: NovaScreen (NVS) Enzymatic Assay for rat Monoamine Oxidase, MAO-B, Peripheral (MAOBP) (AID 2283242). Here is the method: NVS_ENZ_rMAOBP is a biochemical, single-readout assay that uses extracted gene-proteins from Rat brain in a tissue-based cell-free assay. Measurements were taken 1.17 hours after chemical dosing in a 96-well plate.NVS_ENZ_rMAOBP is one of one assay component(s) measured or calculated from the NVS_ENZ_rMAOBP assay. It is designed to make measurements of enzyme activity, a form of enzyme reporter, as detected with scintillation counting signals by Lysate-based radiodetection technology.Data from the assay component NVS_ENZ_rMAOBP was analyzed into 1 assay endpoint. This assay endpoint, NVS_ENZ_rMAOBP, was analyzed in the positive analysis fitting direction relative to DMSO as the negative control and baseline of activity. Using a type of enzyme reporter, loss-of-signal activity can be used to understand changes in the enzymatic activity as they relate to the gene Maob. Furthermore, this assay endpoint can be referred to as a primary readout, because this assay has produced multiple assay endpoints where this one serves a enzymatic activity function. To generalize the intended target to other relatable targets, this assay endpoint is annotated to the oxidoreductase intended target family, where the subfamily is monoamine oxidase. […]

The test system of assay [12] is rat Monoamine Oxidase, MAO-A, Central (MAOAC), gene 29253. Briefly: NVS_ENZ_rMAOAC: NovaScreen (NVS) Enzymatic Assay for rat Monoamine Oxidase, MAO-A, Central (MAOAC) (AID 2283243).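 Further: potency refers to inhibition seen as signal drop below DMSO baseline.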 An outline of the steps:
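Lysate-based radiometric enzyme assay using rat brain tissue; 1.5 h treatment; 25 uM single-point duplicate screen, concentration-response follow-up; loss of signal versus DMSO.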

Assay [13] addresses guinea pig Leukotriene D4 Receptor (LTD4), CYSLTR1 (gene 100135514) (UniProt Q2NNR5). The experiment in a line: NVS_GPCR_gLTD4: NovaScreen (NVS) G Protein-Coupled Receptor Assay for guinea pig Leukotriene D4 Receptor (LTD4) (AID 2283248). The method, boiled down: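 Guinea pig lung membrane preparation; bound radioligand measured by filter scintillation after 1 h, loss of signal versus DMSO marking displacement. Compounds tested at 25 uM in duplicate, hits retested to max 50 uM.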

The test system of assay [14] is bovine Angiotensin II Receptor Type 2 (AT2), gene 407157. Briefly: NVS_GPCR_bAT2: NovaScreen (NVS) G Protein-Coupled Receptor Assay for bovine Angiotensin II Receptor Type 2 (AT2) (AID 2283240). An outline of the steps:
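Radioligand displacement on bovine cerebellar membranes, 1 hour incubation, filter-based scintillation counting; loss of signal vs DMSO. Duplicate single-point screen at 25 uM, then concentration-response to 50 uM maximum.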

For assay [15], the system named is guinea pig Leukotriene B4 Receptor (LTB4), gene 100379538. Briefly: NVS_GPCR_gLTB4: NovaScreen (NVS) G Protein-Coupled Receptor Assay for guinea pig Leukotriene B4 Receptor (LTB4) (AID 2283247). An outline of the steps: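 Membranes from guinea pig spleen incubated 2 h with radioligand and compound; bound counts measured by filtration and scintillation. Screened first at 25 uM in duplicate, then actives titrated to a 50 uM top concentration relative to DMSO.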

The target in assay [16] is human Serotonin, 5-Hydroxytryptamine Receptor 5A (5HT5A), HTR5A (gene 3361) (UniProt P47898). The experiment in a line: NVS_GPCR_h5HT5A: NovaScreen (NVS) G Protein-Coupled Receptor Assay for human Serotonin, 5-Hydroxytryptamine Receptor 5A (5HT5A) (AID 2283251). An outline of the steps:
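Membranes from HEK293 cells, radioligand binding read by filtration and scintillation after 1 h. Single-concentration duplicate testing at 25 uM, then concentration-response for actives; positive-direction fitting relative to DMSO.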

Assay [17] concerns the target human Serotonin, 5-Hydroxytryptamine Receptor 7 (5HT7), HTR7 (gene 3363) (UniProt P34969). The experiment in a line: NVS_GPCR_h5HT7: NovaScreen (NVS) G Protein-Coupled Receptor Assay for human Serotonin, 5-Hydroxytryptamine Receptor 7 (5HT7) (AID 2283255).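 Further: hits reduce specific radioligand binding relative to DMSO.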 The method, boiled down: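 Filter-bound radioactivity counted after 1 h, with loss of specific radioligand binding fitted against DMSO. Membrane protein came from CHO cells expressing human 5HT7. Chemicals were tested first at 25 uM in duplicate, then in concentration series if active.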

Assay [18] deals with human Serotonin, 5-Hydroxytryptamine Receptor 2A (5HT2A), HTR2A (gene 3356) (UniProt P28223). Briefly: NVS_GPCR_h5HT2A: NovaScreen (NVS) G Protein-Coupled Receptor Assay for human Serotonin, 5-Hydroxytryptamine Receptor 2A (5HT2A) (AID 2283249). The method, boiled down: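 Radioligand displacement on human cortex tissue extract, counted by filtration and scintillation 1.5 h post-dosing. Initial single-concentration screen at 25 uM in duplicate, concentration series in follow-up; DMSO as baseline.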

Assay [19] concerns the target Adenosine receptor A1 (Bos taurus) (UniProt P28190). Briefly: NVS_GPCR_bAdoR_NonSelective: NovaScreen (NVS) G Protein-Coupled Receptor Assay for bovine Adenosine Receptor (AdoR), Non-selective Binding (AID 2283244). An outline of the steps:
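Cell-free binding with membranes from bovine striatum: radioligand displaced by test chemical, read after 1 h by filtration and scintillation. Single-point 25 uM duplicate primary, 50 uM top concentration in follow-up curves, DMSO baseline.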

Records with an inconclusive call do not appear. Calls of active or inactive are those of the source. How the source made its calls: active means hit-call score of the fitted dose curve at least 0.9, where 1 is the maximum; inconclusive means response in the unintended direction; inactive means score below 0.9.

sheep Cyclooxygenase-1 (Cox1), PTGS1 (gene 443551), sequence (P05979 whole entry, looked up): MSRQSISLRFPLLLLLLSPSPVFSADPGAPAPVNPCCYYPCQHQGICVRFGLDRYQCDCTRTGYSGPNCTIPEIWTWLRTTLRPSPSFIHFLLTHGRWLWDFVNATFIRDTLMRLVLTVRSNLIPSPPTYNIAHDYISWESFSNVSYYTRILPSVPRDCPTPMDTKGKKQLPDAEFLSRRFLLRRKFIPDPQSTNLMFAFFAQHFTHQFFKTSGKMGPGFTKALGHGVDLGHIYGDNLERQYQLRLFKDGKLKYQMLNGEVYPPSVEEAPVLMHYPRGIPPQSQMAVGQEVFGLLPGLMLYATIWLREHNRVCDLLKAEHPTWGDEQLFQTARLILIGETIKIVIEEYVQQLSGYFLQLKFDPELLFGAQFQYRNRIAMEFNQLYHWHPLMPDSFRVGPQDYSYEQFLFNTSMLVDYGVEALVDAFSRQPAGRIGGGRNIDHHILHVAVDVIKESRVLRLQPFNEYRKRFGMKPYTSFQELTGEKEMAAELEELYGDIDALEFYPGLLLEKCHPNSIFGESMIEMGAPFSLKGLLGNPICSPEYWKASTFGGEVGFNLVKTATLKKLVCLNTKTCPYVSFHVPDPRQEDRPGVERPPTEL
human Vascular Endothelial Growth Factor Receptor 2 (VEGFR2), KDR (gene 3791), sequence (P35968 whole entry, looked up): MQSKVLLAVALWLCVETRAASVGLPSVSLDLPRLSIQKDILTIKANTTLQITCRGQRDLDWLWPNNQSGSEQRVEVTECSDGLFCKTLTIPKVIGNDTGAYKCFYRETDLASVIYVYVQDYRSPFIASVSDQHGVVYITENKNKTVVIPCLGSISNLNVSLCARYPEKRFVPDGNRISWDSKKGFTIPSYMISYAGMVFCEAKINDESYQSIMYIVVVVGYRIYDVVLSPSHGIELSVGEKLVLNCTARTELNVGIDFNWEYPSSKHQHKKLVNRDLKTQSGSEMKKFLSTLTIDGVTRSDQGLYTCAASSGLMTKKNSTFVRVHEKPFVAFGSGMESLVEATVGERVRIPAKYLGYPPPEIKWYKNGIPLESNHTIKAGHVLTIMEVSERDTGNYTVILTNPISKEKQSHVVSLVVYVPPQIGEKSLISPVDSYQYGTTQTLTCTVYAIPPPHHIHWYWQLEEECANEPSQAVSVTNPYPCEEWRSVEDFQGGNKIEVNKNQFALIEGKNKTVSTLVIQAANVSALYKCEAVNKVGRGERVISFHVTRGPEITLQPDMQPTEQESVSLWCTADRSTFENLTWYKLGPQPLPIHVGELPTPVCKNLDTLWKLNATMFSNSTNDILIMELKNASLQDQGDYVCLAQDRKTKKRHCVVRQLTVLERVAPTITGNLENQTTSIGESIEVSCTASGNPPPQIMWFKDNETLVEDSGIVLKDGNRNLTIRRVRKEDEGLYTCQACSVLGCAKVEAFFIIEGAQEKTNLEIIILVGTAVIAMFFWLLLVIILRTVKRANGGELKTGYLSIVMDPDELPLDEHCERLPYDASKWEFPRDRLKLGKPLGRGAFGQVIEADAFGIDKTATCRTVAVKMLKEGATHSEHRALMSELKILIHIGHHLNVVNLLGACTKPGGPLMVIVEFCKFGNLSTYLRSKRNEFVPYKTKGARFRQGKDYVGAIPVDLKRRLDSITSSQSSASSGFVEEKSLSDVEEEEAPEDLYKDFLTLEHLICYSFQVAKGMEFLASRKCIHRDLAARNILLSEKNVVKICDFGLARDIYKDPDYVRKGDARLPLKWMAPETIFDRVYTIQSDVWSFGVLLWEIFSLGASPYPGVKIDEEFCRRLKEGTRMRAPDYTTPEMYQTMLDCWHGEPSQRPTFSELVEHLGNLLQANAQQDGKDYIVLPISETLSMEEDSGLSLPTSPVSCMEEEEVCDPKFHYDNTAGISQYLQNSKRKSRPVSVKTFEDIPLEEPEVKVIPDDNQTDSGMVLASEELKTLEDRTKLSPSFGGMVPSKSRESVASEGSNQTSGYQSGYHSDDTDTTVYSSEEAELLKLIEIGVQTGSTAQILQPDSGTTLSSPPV
human Vascular Endothelial Growth Factor Receptor 3 (VEGFR3), FLT4 (gene 2324), sequence (P35916 whole entry, looked up): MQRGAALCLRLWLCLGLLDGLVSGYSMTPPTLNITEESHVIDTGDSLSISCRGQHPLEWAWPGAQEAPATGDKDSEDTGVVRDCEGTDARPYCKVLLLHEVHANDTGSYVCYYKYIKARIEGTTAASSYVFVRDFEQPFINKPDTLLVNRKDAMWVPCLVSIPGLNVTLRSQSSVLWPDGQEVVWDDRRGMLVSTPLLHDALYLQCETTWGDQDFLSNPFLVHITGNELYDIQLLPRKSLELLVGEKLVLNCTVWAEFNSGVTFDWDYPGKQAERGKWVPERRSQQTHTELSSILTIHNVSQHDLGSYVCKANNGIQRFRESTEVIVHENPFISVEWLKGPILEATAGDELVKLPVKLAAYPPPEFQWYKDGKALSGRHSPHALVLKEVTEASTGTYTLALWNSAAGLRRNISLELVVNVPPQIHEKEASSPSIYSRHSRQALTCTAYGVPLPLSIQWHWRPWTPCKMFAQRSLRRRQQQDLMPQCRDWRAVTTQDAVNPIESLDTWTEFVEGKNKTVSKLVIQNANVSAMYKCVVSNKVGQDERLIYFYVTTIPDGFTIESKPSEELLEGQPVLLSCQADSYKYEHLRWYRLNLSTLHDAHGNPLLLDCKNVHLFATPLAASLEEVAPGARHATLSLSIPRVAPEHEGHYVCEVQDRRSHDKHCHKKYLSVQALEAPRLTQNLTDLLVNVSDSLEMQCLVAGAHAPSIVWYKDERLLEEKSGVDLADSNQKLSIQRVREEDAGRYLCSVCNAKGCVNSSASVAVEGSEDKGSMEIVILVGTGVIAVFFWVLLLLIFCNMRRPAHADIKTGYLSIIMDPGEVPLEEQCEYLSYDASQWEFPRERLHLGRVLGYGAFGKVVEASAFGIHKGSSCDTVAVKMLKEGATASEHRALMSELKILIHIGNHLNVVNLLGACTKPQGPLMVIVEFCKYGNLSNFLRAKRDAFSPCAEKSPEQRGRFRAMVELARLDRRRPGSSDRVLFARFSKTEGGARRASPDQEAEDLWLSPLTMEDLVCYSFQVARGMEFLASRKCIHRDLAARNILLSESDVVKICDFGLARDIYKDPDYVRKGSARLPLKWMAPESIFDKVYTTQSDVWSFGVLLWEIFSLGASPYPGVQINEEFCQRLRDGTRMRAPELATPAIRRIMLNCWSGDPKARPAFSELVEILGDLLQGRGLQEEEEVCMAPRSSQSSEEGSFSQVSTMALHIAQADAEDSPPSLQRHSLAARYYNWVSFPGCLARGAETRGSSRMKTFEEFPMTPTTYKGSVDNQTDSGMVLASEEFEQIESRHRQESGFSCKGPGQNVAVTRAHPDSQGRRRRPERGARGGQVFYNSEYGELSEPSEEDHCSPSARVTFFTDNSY
guinea pig Opioid, Kappa 1 Receptor (OpiateK), OPRK1 (gene 100135587), sequence (P41144 whole entry, looked up): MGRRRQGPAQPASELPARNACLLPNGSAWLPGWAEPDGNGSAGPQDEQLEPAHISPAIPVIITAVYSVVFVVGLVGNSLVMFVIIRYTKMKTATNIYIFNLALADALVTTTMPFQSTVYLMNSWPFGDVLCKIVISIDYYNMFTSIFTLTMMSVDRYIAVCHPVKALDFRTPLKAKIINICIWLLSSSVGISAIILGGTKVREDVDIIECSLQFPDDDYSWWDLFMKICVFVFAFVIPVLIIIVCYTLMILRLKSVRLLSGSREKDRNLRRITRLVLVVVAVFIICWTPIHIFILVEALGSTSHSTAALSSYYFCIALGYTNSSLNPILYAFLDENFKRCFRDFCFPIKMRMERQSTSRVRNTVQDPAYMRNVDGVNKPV
rat Acetylcholinesterase (AChE), Ache (gene 83817), sequence (P37136 whole entry, looked up): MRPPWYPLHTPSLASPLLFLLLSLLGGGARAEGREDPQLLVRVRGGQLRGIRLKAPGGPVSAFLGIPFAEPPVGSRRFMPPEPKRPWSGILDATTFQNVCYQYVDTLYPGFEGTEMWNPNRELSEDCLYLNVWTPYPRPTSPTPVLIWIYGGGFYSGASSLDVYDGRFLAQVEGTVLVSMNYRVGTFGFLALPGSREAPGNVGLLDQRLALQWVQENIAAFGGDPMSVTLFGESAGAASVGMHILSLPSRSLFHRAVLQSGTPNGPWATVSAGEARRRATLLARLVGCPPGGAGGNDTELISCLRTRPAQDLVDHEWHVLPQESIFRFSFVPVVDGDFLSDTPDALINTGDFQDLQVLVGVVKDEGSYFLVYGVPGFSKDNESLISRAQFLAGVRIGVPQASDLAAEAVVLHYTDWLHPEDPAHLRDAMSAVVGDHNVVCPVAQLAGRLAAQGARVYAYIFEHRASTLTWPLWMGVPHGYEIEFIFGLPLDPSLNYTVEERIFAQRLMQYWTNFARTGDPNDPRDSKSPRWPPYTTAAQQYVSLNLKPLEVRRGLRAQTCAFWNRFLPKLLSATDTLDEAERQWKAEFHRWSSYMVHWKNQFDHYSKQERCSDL
human Adenosine A1 Receptor (AdoRA1), ADORA1 (gene 134), sequence (P30542 whole entry, looked up): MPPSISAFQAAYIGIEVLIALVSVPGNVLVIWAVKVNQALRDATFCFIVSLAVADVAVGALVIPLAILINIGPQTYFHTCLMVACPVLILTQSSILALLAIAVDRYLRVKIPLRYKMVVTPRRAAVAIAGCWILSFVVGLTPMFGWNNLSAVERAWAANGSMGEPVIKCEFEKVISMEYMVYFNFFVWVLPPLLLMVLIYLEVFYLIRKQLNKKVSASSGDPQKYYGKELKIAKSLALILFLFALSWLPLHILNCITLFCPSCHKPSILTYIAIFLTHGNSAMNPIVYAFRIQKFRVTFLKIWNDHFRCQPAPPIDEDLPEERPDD
guinea pig Leukotriene D4 Receptor (LTD4), CYSLTR1 (gene 100135514), sequence (Q2NNR5 whole entry, looked up): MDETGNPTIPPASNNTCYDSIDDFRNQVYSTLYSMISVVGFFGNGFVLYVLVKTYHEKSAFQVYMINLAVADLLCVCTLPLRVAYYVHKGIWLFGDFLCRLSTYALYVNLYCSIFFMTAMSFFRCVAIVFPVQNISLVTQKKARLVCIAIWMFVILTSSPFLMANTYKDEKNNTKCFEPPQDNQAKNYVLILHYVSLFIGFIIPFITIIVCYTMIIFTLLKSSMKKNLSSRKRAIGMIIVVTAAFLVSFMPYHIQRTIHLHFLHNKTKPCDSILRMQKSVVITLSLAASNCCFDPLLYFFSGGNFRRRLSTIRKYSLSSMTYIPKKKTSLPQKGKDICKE

As usually defined, the AC50 is the midpoint of the concentration-response curve, whichever way the signal moves. Take `Nc1c(Oc2ccccc2)cc(O)c2c1C(=O)c1ccccc1C2=O`: the AC50 in assay [1] was 0.898 µM (active). Also, the call in [2] was inactive.

As for `CCOP(=O)(OCC)OC(=CCl)c1ccc(Cl)cc1Cl`, the figures for the concentration at half-maximal activity (AC50) in assay [3] and in assay [2] were 6.51 µM (active) and 18.3 µM (active), respectively. For the same compound, the call in assay [4] was inactive.

As to `COc1nn(C(=O)NS(=O)(=O)c2ccccc2OC(F)(F)F)c(=O)n1C`, in assay [5], the AC50 is 11.4 µM (active).

On to `O=C(O)COc1cc(Cl)c(Cl)cc1Cl`, for which, in assay [6], the compound was called inactive.

`CC(C=O)Cc1ccc2c(c1)OCO2` (stereo unspecified): the AC50 in [6] is 25 µM (active).

Regarding `COc1ccc(N)cc1`, the AC50 in [6] is 26 µM (active).

As to `Clc1cccc(Cl)c1Cl`, the compound was called inactive in assay [1].

For `COc1ccccc1N`, the compound was classed as inactive in assay [7]. Moreover, the AC50 in assay [6] was 0.146 µM (active).

`OCCN(CCO)CCO`: the result in [8] was inactive.

Turning to `C=C(C)C(=O)OCC(CC)CCCC` (stereo unspecified), the call in [1] was inactive.

Take `Oc1cc(Cl)c(Cl)cc1Cl`: the compound was classed as inactive in assay [8]. The AC50 in assay [9] is 19.6 µM (active); in [10], 8.69 µM (active); in assay [11], 17.7 µM (active); in assay [12], 16.5 µM (active).

With `O=c1oc2ccccc2c(O)c1C(CC(O)c1ccc(-c2ccc(Br)cc2)cc1)c1ccccc1` (stereo unspecified), the AC50 is 16.9 µM (active) in assay [1], 1.31 µM (active) in assay [6], 9.92 µM (active) in [13] and 23.9 µM (active) in assay [4]. Also, the compound was classed as inactive in [2].

In the case of `N#Cc1cccnc1`, the outcome in assay [1], in assay [8] and in assay [14] was inactive.

Take `O=C(CBr)c1ccc(O)cc1`: the outcome in assay [8] was inactive.

Consider `CCCCCCCCCCCCc1cccc(S(=O)(=O)O)c1`, for which the AC50 was 22.9 µM (active) in [1]; 10.7 µM (active) in assay [5]; 9.17 µM (active) in [8]; 5.06 µM (active) in assay [6]; 10.6 µM (active) in [12]; 10.5 µM (active) in assay [15]. The AC50 was 22.5 µM (active) in [13], 13.7 µM (active) in assay [16] and 14.3 µM (active) in assay [17].

As for `CCOC(=O)C(SP(=S)(OC)OC)c1ccccc1` (stereo unspecified), in [3], the AC50 was 10.2 µM (active).

For the compound `O=C1c2ccccc2C(=O)C1C(=O)C(c1ccccc1)c1ccc(Cl)cc1` (stereo unspecified), the AC50 in [5] is 2.4 µM (active). The outcome in assay [6] was inactive.

In the case of `CC(C)O.CC(C)O.OCCN(CCO)CCO.OCCN(CCO)CCO.[Ti]`, the AC50 in [5] is 21.8 µM (active); in assay [8] it was 6.5 µM (active). Besides, the call in assay [18] was inactive.

For `O=C(N[C@H]1CN2CCC1CC2)c1ccc2c(c1)OCCO2`, the outcome in assay [1], in [5] and in assay [8] was inactive.

Turning to `CCOC(=O)CCN(SN(C)C(=O)Oc1cccc2c1OC(C)(C)C2)C(C)C`, the AC50 in assay [3] was 1.33 µM (active).

As for `CC(C)(C)c1ccccc1O`, the result in [19] was inactive.

For `O=C(O)C1(c2ccc3c(c2)OC[C@H](Cc2ccc(-c4ccccc4)cc2)[C@H]3O)CCCC1`, the AC50 in [15] is 0.00229 µM (active). Besides, in assay [16], the outcome was inactive.

`Oc1c(Cl)cc(Cl)cc1Cl`: in assay [15], the result was inactive.

For the origin of these results see PubChem BioAssay (EPA / NIEHS).
